# Compound activity: PubChem, National Center for Advancing Translational Sciences (NCATS)
# hNpr1 antagonist: Natriuretic polypeptide receptor (hNpr1) antagonism - Primary qHTS; Atrial natriuretic peptide receptor 1 (Homo sapiens), P16066; HEK293 hNpr1 GloSensor cGMP, ANP-stimulated luminescence; Potency, µM (highest dose often 46.3 µM), without a hit: at the top dose activity change, negative = inhibition, actives largely listed as inhibitors; hit rate 1.6% among 76,000; AID 1347048, 2019; calls by dose curve; note: nearly all actives have a fitted effect of over 60% in size
#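 HEK293 cells stably expressing human Npr1 and cGMP GloSensor pGS-40F, loaded 2 h with 2% GloSensor reagent, given compound 30 min at room temperature. Luminescence read before and 20 min after 0.1 nM hNppA.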
# FLuc inh: Firefly luciferase inhibition profiling of diverse chemical library using quantitative high-throughput screening; Luciferin 4-monooxygenase (Photinus pyralis), P08659; purified P. pyralis luciferase, luminescence, biochemical; Potency, µM (doses to about 115 µM), usual class: inhibitors; hit rate 2.5% among 76,000; AID 1347043, 2019; note: nearly all actives have a fitted effect of over 65% in size
# Target sequence (P08659 whole entry, looked up): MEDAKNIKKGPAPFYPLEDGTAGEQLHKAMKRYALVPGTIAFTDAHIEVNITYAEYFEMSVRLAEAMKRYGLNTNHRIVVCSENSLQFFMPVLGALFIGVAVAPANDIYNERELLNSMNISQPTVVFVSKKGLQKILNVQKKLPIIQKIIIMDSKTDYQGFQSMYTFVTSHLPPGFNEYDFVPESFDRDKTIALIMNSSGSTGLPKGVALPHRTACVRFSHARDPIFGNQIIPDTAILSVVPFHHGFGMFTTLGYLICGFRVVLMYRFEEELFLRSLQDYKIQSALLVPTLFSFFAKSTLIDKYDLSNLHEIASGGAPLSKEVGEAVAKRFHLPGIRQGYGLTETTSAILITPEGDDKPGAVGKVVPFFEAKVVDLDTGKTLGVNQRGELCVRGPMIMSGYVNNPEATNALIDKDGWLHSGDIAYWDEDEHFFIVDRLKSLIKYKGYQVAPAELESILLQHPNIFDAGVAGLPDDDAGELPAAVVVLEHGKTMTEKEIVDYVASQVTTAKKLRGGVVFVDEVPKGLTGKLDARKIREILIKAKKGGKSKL
#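 Cell-free enzyme assay, 10nM P. pyralis luciferase, luciferin and ATP each at 10uM. Inhibition profiled over a 6-point titration, read as luminescence.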
# NIH3T3 tox: Cytotoxic Profiling in NIH 3T3 Cell Line of Diverse Libraries Using Quantitative High-Throughput Screening; NIH 3T3 viability, CellTiter-Glo ATP luminescence, 48-72 h; Potency, µM (top dose mostly 96.7 µM), for the others: at the highest dose activity change, negative = cytotoxicity, most hits filed as inhibitors; hit rate 4.3% among 94,000; note: nearly all actives have a fitted effect of over 55% in size
#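 Mouse fibroblast NIH 3T3 cells, 400 per well, received compound via pintool and were incubated for 48 or 72 hr prior to CellTiter-Glo ATP luminescence measurement.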
# HEK293 tox: Cytotoxic Profiling in HEK 293 Cell Line of Diverse Libraries Using Quantitative High-Throughput Screening. hit rate 6.6% among 94,000. Potency, µM (highest dose often 115 µM), inactives show at the highest dose activity change, negative = cytotoxicity, hits mostly inhibitors. HEK 293 viability, ATP luminescence (CellTiter-Glo), 48-72 h; note: nearly all actives have a fitted effect of over 60% in size
#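 CellTiter-Glo luminescence (cellular ATP) was read after 48 or 72 hr of compound exposure at 37 degree Celsius. Cells were HEK 293 plated at 250 cells/well.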
# An asterisk follows results filed as active; i = inactive; ? = inconclusive; . = no result given; ! = not active in a repeat; [ ] = dose if it differs, or a comment. Most compounds without a hit are left out; they make up all but 11% or so of the library. Unless noted, calls come from the whole dose curve; as a rule, active = well fitted curve in the direction sought with a large enough effect; inconclusive = small, poorly fitted or top-dose-only effect, or another doubt; inactive = no such curve, though single readings can be large; an effect the other way counts as inactive or inconclusive. % is set by controls: 0 for no effect and ±100 for the full control effect; potency is the fitted concentration of half-maximal effect.
SMILES,hNpr1 antagonist,FLuc inh,NIH3T3 tox,HEK293 tox
CCCn1cc(CNC(=O)c2cc3c(s2)CCC(C)C3)cn1 (centres undefined),?,31.6µM*,?,?
COc1ccccc1-c1ccc2c(n1)CN(Cc1ccccc1C)C(=O)CO2,-10.0%[70.6 µM],i,-16.7%[138 µM],?
CN1CCN(c2cc(=O)c3ccnc(Nc4ccc(F)c(Cl)c4)c3o2)CC1,1.9%[70.6 µM],i,100µM*,?
CCCc1ccc(S(=O)(=O)N2CCN(C3(CC)CCN(C(=O)NC)C3)CC2)cc1 (centres undefined),-12.6%,i,-19.3%,?
Cc1ccc(-c2cccc(CN3CCCC3C(=O)NCc3ccccc3)c2)cc1Cl (centres undefined),.,.,44.7µM*,50.1µM*
C#CCNC(=O)[C@@H]1Cc2cn(Cc3cccnc3)c3cccc(c23)[C@H](CC(C)C)N1,-0.8%[70.6 µM],i,79.4µM*,56.2µM*
COCC(=O)NC1CCN(C(=O)c2ccc(-c3cncnc3)cc2)CC1,.,.,-5.1%,-1.4%
CN1c2cc(C(=O)Nc3ccc(Oc4ccccc4)cc3)ccc2C(=O)N2CCCCC21 (centres undefined),?,50.1µM*,?,?
CC(C)n1c(C2CCN(C(=O)c3ccoc3)CC2)nn(C)c1=O,.,.,0.3%,i
COc1ccc(Nc2ccnc(N3CCC(C(=O)NCc4ccc(F)cc4)CC3)n2)cc1,.,.,39.8µM*,?
Cc1noc(C)c1-c1cc2c(cc(-c3ccccc3)n2C)c(-c2cnn(C)c2)n1,-22.1%[70.6 µM],i,11.2µM*,20µM*
O=C1CCN(S(=O)(=O)c2ccccc2)CCCN(C(=O)CC2CCCC2)CCN1,-1.4%,i,-17.2%,i
O=C(C[C@@H]1CCNC[C@@H]1Cc1cc(CC2CCCCC2)on1)NC1CC1,2.4%[70.6 µM],i,?,i
COc1cccc(NC(=O)N2CCC(c3cc(-c4cccc(C)c4)n[nH]3)CC2)c1,-23.9%,i,39.8µM*,?
O=C(c1ccc2nc(-c3ccc(F)cc3)cn2c1)N1CCC(F)CC1,-9.5%,i,-26.1%,?
Cc1cc(C(=O)N2CCC3(CC2)c2[nH]c4ccccc4c2CCN3C)n(C)n1,5.5%,i,-15.7%,39.8µM*
c1ccc(CC2=NOC3(CCN(Cc4c[nH]c5ccccc45)CC3)C2)cc1,.,.,31.6µM*,50.1µM*
Cc1nc2c(c(-c3ccc(O)cc3)n1)CN(Cc1cccc3ccccc13)CCC2,?,i,31.6µM*,31.6µM*
O=C(CN1CCN(c2cc(C3CC(O)C3)ncn2)CC1)N1CCCC1 (centres undefined),5.2%,i,-16.8%,0.2%
O=C(NC1CCCCCC1)C1CCc2nnc(-c3ccc(F)cc3)n21 (centres undefined),.,.,-24.1%,-18.9%
Cc1ccc(C(=O)N2CCC(c3n[nH]c(=O)n3Cc3ccc(F)cc3)CC2)cc1F,-3.1%,i,?,-26.5%
Cc1ccnn1CC(=O)N1CCOc2c(O)cc(-c3cccc(Cl)c3)cc2C1,-28.3%,i,?,?
COc1ccc(-c2nccc3c(=O)cc(-c4cccnc4)oc23)cc1OC,-0.1%[70.6 µM],i,22.4µM*,-7.4%[172 µM]
Cc1nnc(-c2cc(-c3cccnc3)ccn2)n1C1CCCCC1,4.7%[70.6 µM],i,89.1µM*,i
CC1(Cc2ccc3c(c2)OCO3)CCCN(C(=O)N2CCOCC2)C1 (centres undefined),-6.8%,i,-17.2%,-28.6%
SMILES,hNpr1 antagonist,FLuc inh,NIH3T3 tox,HEK293 tox
Cc1cn2nc(C(=O)Nc3ccc(Cl)cc3)cc2c(N(C)Cc2ccccc2)n1,7.8%,i,-20.1%,-16.6%
O=C(NCc1cccs1)C1CCCN(Cc2cccc(-c3cccs3)c2)C1 (centres undefined),.,.,39.8µM*,44.7µM*
Cc1c(Cl)c(C(=O)N2CCCC(C)(Cc3ccc4c(c3)OCO4)C2)nn1C (centres undefined),-23.1%,31.6µM*,?,?
O=C(NCC1CCN(c2cc(-c3ccc(F)cc3)[nH]n2)CC1)c1c[nH]c2ccccc12,-26.9%,?,31.6µM*,?
O=C1c2c(nc(COc3ccc4c(c3)OCO4)n2Cc2ccccc2)NCCN1CC1CCOCC1,-0.7%,i,-26.9%,?
COCCn1ncc(N2CCCC(CC(=O)N(C)C3CCN(C)CC3)C2)cc1=O (centres undefined),.,.,-27.9%,-1.7%
CN1CCN(Cc2ccc(Nc3cnc4ccc(-n5ccnc5)nn34)cc2)CC1,-1.1%[70.6 µM],?,?,50.1µM*
CCN1c2cc(C(=O)Nc3ccc(C)c(Cl)c3)ccc2C(=O)N2CCCC21 (centres undefined),0.0%,i,?,?
Cc1csc(NC(=O)[C@@H]2C[C@@H](c3cccc(C(F)(F)F)c3)N(Cc3cnn(C)c3)C2)n1,1.5%,i,?,?
CCc1cc(=O)n(CC(=O)N2CCN(c3ccccc3F)CC2)c(N2CCOCC2)n1,-23.5%,i,?,39.8µM*
Cc1ccc(-c2noc(-c3nc(Cc4ccccc4)no3)n2)cc1,-5.3%,i,-21.2%,-22.8%
COCCn1c(=O)c(C(=O)N2CCN(C(=O)Cc3ccc(OC)cc3)CC2)nc2cccnc21,.,.,-9.1%,i
O=C(O)CCC(=O)N1Cc2ccccc2CC2(CCCN2Cc2ccccc2)C1 (centres undefined),.,.,-6.2%,-2.4%
CCCNC(=O)c1coc(COc2ccc3c(c2)C(c2cccc(C)c2)N(C(=O)C2CC2)CC3)n1 (centres undefined),?,i,?,12.6µM*
Cc1ccc(Cn2cc(-c3ccncc3)cc2C(=O)NC2CC2)cc1,-8.8%,44.7µM*,?,?
COc1ccc(Nc2ccnc(N3CCC(C(=O)N4CCN(C)CC4)CC3)n2)cc1,.,.,-25.3%,?
CNC(=O)c1cc(C2CC2)nc2onc(C3CCN(C(=O)c4ccccc4F)C3)c12 (centres undefined),.,.,-24.2%,-19.9%
COc1ccc(-c2nc(C)nc3c2CN([S+](=O)([O-])c2cccs2)CC3)cc1,.,.,28.2µM*,i
COc1ccccc1CCNC(=O)C1CC(c2ccc(F)c(C)c2)CN(C(=O)C2CC2)C1 (centres undefined),-14.3%,i,39.8µM*,35.5µM*
CC1=C[C@@H](CN2CCC[C@H]2CO)[C@H](C(C)C)C[C@H]1Cc1nnc(-c2ccc(N(C)C)cc2)o1,1.1%,i,39.8µM*,44.7µM*
O=C1CC2(CCN(C(=O)C3CCCN([S+](=O)([O-])c4cccs4)C3)CC2)Oc2ccccc2N1 (centres undefined),.,.,-16.3%,?
O=[S+]1([O-])NCC2(CCN(Cc3ccccc3C(F)(F)F)CC2)Nc2ccccc21,6.2%,i,i,?
